proKLK7 act – activators of human kallikrein-7 zymogen | activation, % at 7 µM | purified proKLK7, EDANS-DABCYL substrate fluorescence; 100% is mature enzyme control, 0% vehicle | actives 0.9% (n = 370,000) | AID 652039;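 active = activation above the mean of all tested compounds plus 3 SD, computed per campaign excluding outliers beyond control limits, cut at about 13% in these data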
MBD2 DNA inh – MBD2-methylated oligo binding inhibition. TR-FRET, MBD2 binding to methylated oligonucleotide. inhibition, % at 4.4 µM. actives 0.31% (n = 370,000). AID 686964; in the data active = inhibition above about 13%
Neddylation inh – blocks human cullin neddylation; P61081+Q13564; actives 0.58% (n = 360,000); calls only at 25 µM; TR-FRET cullin neddylation, biochemical; in the data active = inhibition above about 36%
Target sequence (P61081 whole entry, looked up): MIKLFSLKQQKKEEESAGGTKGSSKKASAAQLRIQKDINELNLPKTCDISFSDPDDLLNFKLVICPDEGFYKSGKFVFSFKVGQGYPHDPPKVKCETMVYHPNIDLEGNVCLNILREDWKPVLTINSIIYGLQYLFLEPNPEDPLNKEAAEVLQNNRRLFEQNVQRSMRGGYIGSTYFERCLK
Target sequence (Q13564 whole entry, looked up): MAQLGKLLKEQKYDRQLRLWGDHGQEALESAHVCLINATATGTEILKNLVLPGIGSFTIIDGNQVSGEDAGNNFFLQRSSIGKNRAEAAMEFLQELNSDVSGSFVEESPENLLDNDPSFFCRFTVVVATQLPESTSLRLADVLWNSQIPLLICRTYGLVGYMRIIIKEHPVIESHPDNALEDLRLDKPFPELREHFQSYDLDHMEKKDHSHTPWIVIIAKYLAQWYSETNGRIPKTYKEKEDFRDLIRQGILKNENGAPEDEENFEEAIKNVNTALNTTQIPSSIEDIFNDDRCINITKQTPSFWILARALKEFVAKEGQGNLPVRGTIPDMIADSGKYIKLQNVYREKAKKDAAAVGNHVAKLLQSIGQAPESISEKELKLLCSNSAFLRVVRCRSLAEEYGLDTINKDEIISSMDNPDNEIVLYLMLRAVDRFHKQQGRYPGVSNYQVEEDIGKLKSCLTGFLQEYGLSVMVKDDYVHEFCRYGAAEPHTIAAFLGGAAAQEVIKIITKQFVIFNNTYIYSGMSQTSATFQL
LEDGF integ inh – blocks HIV-1 LEDGF/p75-dependent DNA integration | TR-FRET IN-LEDGF/p75 DNA integration, Eu/Cy5 | inhibition, % at 3.7 µM | actives 0.64% (n = 370,000) | AID 743269;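 active = inhibition above the screen-wide mean plus 3 SD, cut at about 13% in these data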;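 note: signal is the Cy5 over europium emission ratio at 671 and 618 nm; 0% = plate median of compound wells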
Rin1 Abl inh – human Rin1-Abl interaction inhibition. inhibition, % at 7.35 µM. TR-FRET Rin1/Abl binding, biochemical. actives 0.4% (n = 360,000). P00519+Q13671; in the data active = inhibition above about 5%, passing the limit was not always enough
UHRF1 MBD2 ctr – UHRF1 methyl-DNA binding inhibition. Q96T88. UHRF1 binding to methylated oligo, TR-FRET. inhibition, % at 4.4 µM. actives 0.75% (n = 370,000). AID 687016; in the data active = inhibition above about 21%;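 note: UHRF1 SRA domain binding a hemimethylated CpG hairpin DNA probe; 0% = median of test compound wells and 100% = reference inhibitor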
Numbers without * were called inactive. A selection: hits, their analogues and other compounds. The true share with any hit is near 3.1%.

For COc1cccc2c(=O)n(CC(=O)N3CCC(C)CC3)ccc12 the results were proKLK7 act 0, MBD2 DNA inh -8, Neddylation inh inactive, LEDGF integ inh 6, Rin1 Abl inh 1 and UHRF1 MBD2 ctr 93*.
CCOC(=O)c1cn2nc(Oc3cccc(C(F)(F)F)c3)ccc2n1 was read as proKLK7 act 2, MBD2 DNA inh 2, Neddylation inh active, LEDGF integ inh 4, Rin1 Abl inh 4 and UHRF1 MBD2 ctr 3.
Screening CCS(=O)(=O)N1Cc2ccccc2CC1C(=O)Nc1cccc(C)c1 (stereo not drawn) returned proKLK7 act -1, MBD2 DNA inh 4, Neddylation inh inactive, LEDGF integ inh -11, Rin1 Abl inh 1 and UHRF1 MBD2 ctr 50*.
c1ccc(CCNc2nc(-c3cccnc3)cs2)cc1 was read as proKLK7 act 0, MBD2 DNA inh -4, Neddylation inh inactive, LEDGF integ inh -1, Rin1 Abl inh -2 and UHRF1 MBD2 ctr 49*.
CC(Sc1nnc(Cc2ccccc2)o1)C(=O)NC1(C#N)CCCCC1 (stereo not drawn) was read as proKLK7 act 0, MBD2 DNA inh 2, Neddylation inh inactive, LEDGF integ inh -10, Rin1 Abl inh 4 and UHRF1 MBD2 ctr 24*.
COc1ccc(-n2c(C)c(C)c3c(NCCCO)ncnc32)cc1 was read as proKLK7 act -1, MBD2 DNA inh 5, Neddylation inh inactive, LEDGF integ inh 3, Rin1 Abl inh -3 and UHRF1 MBD2 ctr 1.
`O=C1NC(=S)S/C1=C\c1ccc(SCc2ccco2)o1` gave Neddylation inh inactive and Rin1 Abl inh 12*.
COc1cc(NC(=O)COc2ccccc2C)ccc1NC(=O)c1ccco1 was read as proKLK7 act 6, MBD2 DNA inh -2, Neddylation inh active, LEDGF integ inh -1, Rin1 Abl inh 1 and UHRF1 MBD2 ctr 1.
Screening Nc1nc(-c2ccc(S(=O)(=O)N3CCCCC3)cc2)cs1 returned proKLK7 act 0, MBD2 DNA inh 1, Neddylation inh active, LEDGF integ inh 5, Rin1 Abl inh 0 and UHRF1 MBD2 ctr -2.
Screening COc1ccc(S(=O)(=O)N2CCN(CC(=O)NC3CC3)CC2)cc1 returned proKLK7 act 0, MBD2 DNA inh -1, Neddylation inh inactive, LEDGF integ inh -2, Rin1 Abl inh 1 and UHRF1 MBD2 ctr 5.
For COC(=O)C1C(c2ccc(OC)c(OC)c2)NC(c2ccc(OC)c(OC)c2)C(C(=O)OC)S1(=O)=O (stereo not drawn) the results were proKLK7 act -1, MBD2 DNA inh 8, Neddylation inh inactive, LEDGF integ inh 10, Rin1 Abl inh -5 and UHRF1 MBD2 ctr 23*.
Screening Cc1ncc(CN2CCC(C(=O)Nc3ccc(Oc4cccnc4)cc3)CC2)cn1 returned proKLK7 act 0, MBD2 DNA inh 0, Neddylation inh inactive, LEDGF integ inh 1, Rin1 Abl inh 0 and UHRF1 MBD2 ctr -1.
For CCn1nc(C)c(/C=N/NC(=O)c2ccc3c(c2)c(C)c(C)n3Cc2ccccc2)c1C the results were proKLK7 act 0, MBD2 DNA inh -3, Neddylation inh active, LEDGF integ inh -1, Rin1 Abl inh -2 and UHRF1 MBD2 ctr -2.
Nn1cnc2scc(-c3ccco3)c2c1=O was read as proKLK7 act 1, MBD2 DNA inh -5, Neddylation inh inactive, LEDGF integ inh 0, Rin1 Abl inh -3 and UHRF1 MBD2 ctr -3.
`COc1cccc(S(=O)(=O)NCc2ccc(C(=O)N3CCN(C)CC3)cc2)c1` gave proKLK7 act 0, MBD2 DNA inh 1, Neddylation inh inactive, LEDGF integ inh 2, Rin1 Abl inh -4 and UHRF1 MBD2 ctr -1.
For COCCn1cnc2c(c1=O)c1nc3ccccc3nc1n2/N=C/c1cccc(OC)c1 the results were proKLK7 act -1, MBD2 DNA inh 3, Neddylation inh inactive, LEDGF integ inh -4, Rin1 Abl inh -3 and UHRF1 MBD2 ctr 24*.
Cc1cc(OC(C)C(=O)NCc2cccnc2)c2c(C)cc(=O)oc2c1 (stereo not drawn) was read as proKLK7 act 9, MBD2 DNA inh -6, LEDGF integ inh 3, Rin1 Abl inh 2 and UHRF1 MBD2 ctr -1.
For CCCNC(=O)C1(C)CCN(C(=O)c2cc(F)cc(F)c2)C1 (stereo not drawn) the results were proKLK7 act 0, MBD2 DNA inh 3, Neddylation inh inactive, LEDGF integ inh -1, Rin1 Abl inh -4 and UHRF1 MBD2 ctr 3.
Screening O=C1SC(SCc2ccccc2)=N/C1=C\c1ccc(C(=O)O)cc1 returned proKLK7 act 1, MBD2 DNA inh 4, Neddylation inh inactive, LEDGF integ inh 3, Rin1 Abl inh -1 and UHRF1 MBD2 ctr 7.
`CCCCCCSc1cc(-c2nc3ccc(Cl)cn3c2NC2CCCCC2)ccc1OC` gave proKLK7 act 0, MBD2 DNA inh 0, Neddylation inh inactive, LEDGF integ inh 0, Rin1 Abl inh 3 and UHRF1 MBD2 ctr 58*.
`COc1ccc2nc(-c3ccccn3)[nH]c2c1` gave proKLK7 act 0, MBD2 DNA inh -5, Neddylation inh active, LEDGF integ inh 6, Rin1 Abl inh -5 and UHRF1 MBD2 ctr 0.
C#CCOCCOCCOCCNc1nc(N2CCN(C(=O)CCCCCCCCCCNC(=O)[C@H]([C@@H](C)CC)n3cc(CCCCN=C(N)N)nn3)CC2)nc(N2CCN(C(=O)CCCCCCCCCCNC(=O)[C@@H]([C@H](C)O)n3cc(C)nn3)CC2)n1 was read as Neddylation inh inactive and Rin1 Abl inh 14*.
Screening C[C@H]1c2cccc(O)c2C(O)=C2C(=O)[C@]3(O)C(O)=C(C(N)=O)C(=O)[C@@H](N(C)C)[C@@H]3[C@@H](O)[C@@H]21 returned Neddylation inh inactive and Rin1 Abl inh 5.
Screening CCCc1nnc(NC(=O)CCC(=O)N2CCN(Cc3ccc(Cl)cc3)CC2)s1 returned proKLK7 act 0, MBD2 DNA inh -3, Neddylation inh inactive, LEDGF integ inh 7, Rin1 Abl inh -2 and UHRF1 MBD2 ctr 1.
`CCCS(=O)(=O)N1CCN(Cc2ccco2)CC1` gave proKLK7 act 0, MBD2 DNA inh -2, Neddylation inh inactive, LEDGF integ inh 3, Rin1 Abl inh 1 and UHRF1 MBD2 ctr 25*.
For CSCC[C@H](NC(=O)C1CCC(CNC(=O)[C@@H]2CCCN2C(=O)OC(C)(C)C)CC1)C(=O)O (stereo partly drawn) the results were proKLK7 act -1, MBD2 DNA inh 3, Neddylation inh inactive, LEDGF integ inh -5, Rin1 Abl inh -3 and UHRF1 MBD2 ctr 40*.
Screening C#CCOCCOCCOCCNc1nc(N2CCN(C(=O)CCCCCCCCCCNC(=O)[C@@H](CCSC)n3cc(CCO)nn3)CC2)nc(N2CCN(C(=O)CCCCCCCCCCNC(=O)[C@@H]([C@H](C)O)n3cc(C)nn3)CC2)n1 returned proKLK7 act 0, MBD2 DNA inh -2, Neddylation inh inactive, LEDGF integ inh -2, Rin1 Abl inh 7 and UHRF1 MBD2 ctr 0.
For CCCC#Cc1ccc2c(c1)O[C@@H](CN(C)Cc1ccc3c(c1)OCO3)[C@H](C)CN([C@@H](C)CO)S2(=O)=O the results were proKLK7 act -1, MBD2 DNA inh 12, Neddylation inh inactive, LEDGF integ inh -5, Rin1 Abl inh 1 and UHRF1 MBD2 ctr 21*.
CN(C1=NS(=O)(=O)c2ccccc21)c1ccc(OC(=O)c2ccncc2)cc1 was read as proKLK7 act 1, MBD2 DNA inh -2, Neddylation inh inactive, LEDGF integ inh -1, Rin1 Abl inh -1 and UHRF1 MBD2 ctr -1.
